Test results published in PubChem BioAssay (EPA / NIEHS).
The source made the active and inactive calls. The calls were made as follows: active = hit-call score of the fitted dose curve at least 0.9, where 1 is the maximum; inactive = score below 0.9.

Each compound was assayed on Monokine induced gamma interferon (MIG), CXCL9 (gene 4283) (assay: BSK_hDFCGF_MIG: BioMAP Diversity Plus: hDFCGF Assay for Monokine induced gamma interferon (MIG) Biomarker Activity (AID 2283063)). Conditions: primary human foreskin fibroblasts; actives raise or lower the signal.
Method: BSK_hDFCGF is a cell-based, multiplexed-readout assay that uses foreskin fibroblast, a human skin primary cell, with measurements taken at 24 hours after chemical dosing in a 96-well plate.BSK_hDFCGF_MIG is an assay component measured in the BSK_hDFCGF assay. It measures MIG antibody related to regulation of gene expression using ELISA technology.Data from the assay component BSK_hDFCGF_MIG was analyzed into 1 assay endpoint. This assay endpoint, BSK_hDFCGF_MIG, was analyzed with bidirectional fitting relative to DMSO as the negative control and baseline of activity. Using a type of binding reporter, gain or loss-of-signal activity can be used to understand changes in the signaling as they relate to the gene CXCL9. Furthermore, this assay endpoint can be referred to as a primary readout, because this assay has produced multiple assay endpoints where this one serves a signaling function. To generalize the intended target to other relatable targets, this assay endpoint is annotated to the cytokine intended target family, where the subfamily is chemotactic factor.
The levels of cell surface (or secreted, indicated by the prefix "s") biomarker endpoints were measured by ELISA. Overt cytotoxicity to cells in confluent adherent cultures (all systems other than the BT system) was assessed by measuring total protein levels using sulforhodamine B (SRB) staining in parallel cultures at the time of biomarker measurements, indicated as SRB endpoints. For proliferation assays for adherent cell types, individual cell types are cultured at sub-confluence and relative cell numbers quantified by SRB staining at time points optimized for each system (48 h: 3C and CASM3C systems; 72 h: BT and HDF3CGF systems; 96 h: SAg system). SRB was performed by staining cells with 0.1% SRB after fixation with 10% TCA and reading wells at 560 nm.Viability and proliferation of PBMC (T cells) was quantified by Alamar Blue reduction for the SAg and BT systems. For PBMC viability (referred to as PBMC Cytotoxicity within the assay endpoint names), cells were plated (75,000/well in a 96-well plate) and then chemical samples added for 1 h before addition of activators, SEB and TSST-1 (20 ng/mL final concentration each). Cells were incubated for 90 h. Then, Alamar Blue (20 uL/well) (Invitrogen, Cat DAL1100) was added for 6 h, and the plates were read with a fluorescence microplate reader at 546/580 nm (excitation/emission). For PBMC proliferation, cells were plated and activated as above but incubated for only 16 h prior to addition of Alamar Blue. Plates were read after 6 h.

Compound | outcome | AC50
Nc1ccc(Oc2ccc(N)cc2)cc1 | inactive | 
c1ccc2c(c1)-c1cccc3cccc-2c13 | inactive | 
OCCCBr | inactive | 
CCCSC(=O)N(CCC)CCC | inactive | 
[As]#[In] | inactive | 
c1ccc(C2CO2)cc1 (stereo not given) | inactive | 
CN(C)c1ccccc1 | inactive | 
Nc1ccc(Cc2ccc(N)cc2)cc1 | inactive | 
Clc1ccc(C(c2ccc(Cl)cc2)C(Cl)(Cl)Cl)cc1 |  | 15.8 µM (active)
O=[N+]([O-])C(Br)(CO)CO |  | 30.2 µM (active)
Cn1cc(-c2ccccc2)c(=O)c(-c2cccc(C(F)(F)F)c2)c1 | inactive | 
OCCCl | inactive | 
O=C(Nc1ccccc1)c1ccccc1I | inactive | 
CN(C)C(=O)Nc1ccc(Cl)cc1 | inactive | 
Nc1cc(Cl)cc(C(=O)O)c1Cl | inactive | 
CCCCC(CC)COC(=O)c1ccc(C(=O)OCC(CC)CCCC)c(C(=O)OCC(CC)CCCC)c1 (stereo not given) | inactive | 
O=C(Oc1ccc(Br)cc1)N1CCN2CCC1CC2 | inactive | 
O=P(OCCCl)(OCCCl)OCCCl | inactive | 
CC(C)(C)C(O)(CCc1ccc(Cl)cc1)Cn1cncn1 (stereo not given) | inactive | 
Nc1ccc(Cl)cc1N | inactive | 

Compound | outcome | AC50
CS(=O)(=O)NC(=O)c1cc(Oc2ccc(C(F)(F)F)cc2Cl)ccc1[N+](=O)[O-] | inactive | 
Oc1ccccc1Cl | inactive | 
C[C@]12C=CC3=C4CCC(=O)C=C4CC[C@H]3[C@@H]1CC[C@@H]2O | inactive | 
Clc1ccc(Cl)c(Cl)c1 | inactive | 
O=[N+]([O-])c1ccc(Oc2ccc(Cl)cc2Cl)cc1 | inactive | 
Nc1ccc([N+](=O)[O-])cc1 | inactive | 
ClC1=C(Cl)[C@]2(Cl)[C@H]3[C@H]([C@@H]4C=C[C@H]3C4)[C@@]1(Cl)C2(Cl)Cl |  | 16.4 µM (active)
CCCCCCCCn1sccc1=O |  | 0.949 µM (active)
CCC[CH2][Sn]([Cl])([CH2]CCC)[CH2]CCC |  | 0.369 µM (active)
Nc1ccc(N=Nc2ccccc2)cc1 | inactive | 
CC(C)(C)OOC(=O)c1ccccc1 |  | 35.1 µM (active)
COC(=O)Nc1nc2ccccc2[nH]1 | inactive | 
CC(C)(O)c1cnn2c(-c3ccc(F)c(-c4c(F)cccc4C#N)c3)cnc2n1 | inactive | 
c1ccc2c(c1)oc1ccccc12 | inactive | 
CCCCCCCCCCCCCN1CC(C)OC(C)C1 (stereo not given) | inactive | 
CN(C)[C@@H]1C(=O)C(C(N)=O)=C(O)[C@@]2(O)C(=O)C3=C(O)c4c(O)cccc4[C@@](C)(O)[C@H]3C[C@@H]12 | inactive | 
O=C(N[C@H](c1ccccc1)[C@@H]1CN2CCC1CC2)c1c(Cl)ccc(C(F)(F)F)c1Cl | inactive | 
N#CC(Br)(Br)C(N)=O | inactive | 
C1=Cc2cccc3cccc1c23 | inactive | 
Cc1ccc(N)cc1 | inactive | 
